A short description of test [1]: qHTS Assay for Lipid Storage Modulators (AID 1519; calls by dose curve; as to activity change, negative = inhibition: % is scaled to controls: 0 for no effect and ±100 for the full control effect). The settings on record: Drosophila S3 cells, BODIPY lipid droplet/cell ratio, laser cytometry, cells loaded with oleic acid. Summed up: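 Cells seeded at 5,000 per well were treated with compounds over a concentration series and loaded with oleic acid (400 uM, as added). Lipid droplet fluorescence (488 nm excitation, 500-530 nm channel) was read by laser-scanning cytometry and normalized to 20 uM Triacsin C.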
Background: Quantitative high-throughput screening tests each substance at several concentrations.

Test [2] deals with DNA repair nuclease/redox regulator APEX1 (Homo sapiens) (UniProt P27695). Kind of test: qHTS Validation Assay for Inhibitors of the Human Apurinic/apyrimidinic Endonuclease 1 (APE1) (AID 1705;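 also: TAMRA fluorescence gain over two minutes as APE1 cuts a quenched THF abasic duplex; % is scaled to controls: 0 for no effect and ±100 for the full control effect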). Summed up: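 Endonuclease activity of human APE1 is followed as dequenching when the enzyme incises a tetrahydrofuran abasic site in a short duplex labelled 5'-TAMRA/3'-BHQ-2 (50 nM final), after 15 min enzyme–compound preincubation at room temperature.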
Chain of DNA repair nuclease/redox regulator APEX1 (Homo sapiens) (P27695 whole entry, looked up): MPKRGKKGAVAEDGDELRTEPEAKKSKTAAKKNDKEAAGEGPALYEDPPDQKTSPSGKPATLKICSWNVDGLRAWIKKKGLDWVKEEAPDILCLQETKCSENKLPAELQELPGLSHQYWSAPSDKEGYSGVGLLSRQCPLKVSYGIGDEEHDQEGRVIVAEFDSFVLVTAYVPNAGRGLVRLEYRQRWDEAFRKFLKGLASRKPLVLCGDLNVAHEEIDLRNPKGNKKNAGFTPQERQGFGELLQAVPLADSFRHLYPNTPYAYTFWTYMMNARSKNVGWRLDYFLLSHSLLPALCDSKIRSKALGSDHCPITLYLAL

The nature of test [3]: Counterscreen for APE1 Inhibitors: Fluorescent Dye Displacement Validation Assay (AID 1707).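 Also: plate controls were ThO with dsDNA and no compound for no effect and ThO without dsDNA for full effect.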 An outline of the steps:
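Reaction mixture of 250 nM Thiazole Orange and 50 nM double-stranded abasic-site DNA was dispensed, compounds were pin-transferred, and fluorescence was read at endpoint (480 nm ex, 540 nm em). Reduced fluorescence indicated dye displacement by DNA binding.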
On the technique in general: The purpose of a counterscreen is to sort out artefacts and off-target activity.

Test [4] has as its target Alpha-galactosidase A (Homo sapiens) (UniProt P06280). Kind of test: Counterscreen for Glucocerebrosidase Inhibitors: qHTS Assay for Human alpha-Galactosidase at pH 4.5 (AID 992). Also: 0% is about no effect. An outline of the steps:
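Steps: enzyme (2 nM final), then compound across 0.7 nM to 77 uM, then 80 uM fluorogenic galactopyranoside substrate; incubate 20 min at room temperature; quench at pH 10; measure fluorescence at 365/440 nm.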

For test [5], the target named is alpha-glucosidase (Oryza sativa, rice) (UniProt Q653V4). The test can be described thus: Counterscreen for Glucocerebrosidase Inhibitors: qHTS Assay for Rice alpha-Glucosidase at pH 5.0 (AID 997).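 Also: 0% = full activity with enzyme and -100% = basal without enzyme.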 Summed up:
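Endpoint fluorogenic assay at pH 5.0: compounds (0.7 nM to 77 uM) titrated against 4 nM rice enzyme and 400 uM 4-MU-alpha-glucoside for 20 min at room temperature; NaOH/glycine stop, read ex 365/em 440 nm, Hill-fitted AC50.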

Test [6] has as its target Endonuclease 4 (Escherichia coli (strain K12)) (UniProt P0A6C1). The test can be described thus: Counterscreen for APE1 Inhibitors: qHTS Validation Assay for Inhibitors of Endonuclease IV (AID 1708). Also: % is scaled to controls: 0 for no effect and ±100 for the full control effect. An outline of the steps:
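The reaction buffer contained 50 mM Tris-HCl pH 7.5, 50 mM NaCl, 2 mM MgCl2, 1 mM DTT and 0.01% Tween-20. Incision of a 50 nM fluorophore/quencher THF substrate by 2 nM enzyme was measured kinetically.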

The mark [7] stands for this setting: measured here: cell count channel max response.
Setting [8] is: measured here: lipid channel max response.

Values joined by “and” are separate entries in the source; they are usually repeats but may differ in a detail not shown here. Equal values may be shown once. Results filed as inconclusive are left out. Active and inactive are the calls of the source. Unless noted, calls follow the shape of the dose curve; as a rule, active = well fitted curve in the direction sought with a large enough effect; inconclusive = small, poorly fitted or top-dose-only effect, or another doubt; inactive = no such curve, though single readings can be large; an effect the other way counts as inactive or inconclusive.

Chain of Alpha-galactosidase A (Homo sapiens) (P06280 whole entry, looked up): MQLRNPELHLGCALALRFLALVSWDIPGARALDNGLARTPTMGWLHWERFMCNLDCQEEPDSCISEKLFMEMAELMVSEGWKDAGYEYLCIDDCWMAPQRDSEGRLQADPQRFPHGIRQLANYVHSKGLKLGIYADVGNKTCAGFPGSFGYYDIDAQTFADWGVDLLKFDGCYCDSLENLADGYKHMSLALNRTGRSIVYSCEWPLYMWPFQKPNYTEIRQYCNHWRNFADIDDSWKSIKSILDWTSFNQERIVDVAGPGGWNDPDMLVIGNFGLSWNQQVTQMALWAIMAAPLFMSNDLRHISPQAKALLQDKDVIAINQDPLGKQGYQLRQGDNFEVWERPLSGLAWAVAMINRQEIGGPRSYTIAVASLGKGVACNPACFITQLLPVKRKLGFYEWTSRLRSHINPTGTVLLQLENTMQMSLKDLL

Take `CSc1ccc2c(c1)C(N1CCN(C)CC1)Cc1ccccc1S2` (stereo not drawn): the activity change, negative = inhibition in test [1] (at 57.5 µM (top of the series)) was 1.28% (inactive) and 0.609% (inactive). The max response was 9.1% and -20.8% in test [1] (setting [7]); 12.4% and -19.6% in test [1] (setting [8]). Moreover, the Potency entry in test [2] and in test [3] was “inactive” throughout.

With `Nc1cc(=O)[nH]c(N)n1`, the compound was called inactive in test [4] and in test [5]. The activity change, negative = inhibition in test [1] (at 57.5 µM (top of the series)) is 1.9% (inactive). The max response in test [1] (setting [7]) was -3.41%; in test [1] (setting [8]), -1.88%. In addition, the Potency entry in test [2], in test [3] and in test [6] was “inactive” throughout.

Regarding `CCn1cc(C(=O)O)c(=O)c2cnc(N3CCNCC3)nc21`, the activity change, negative = inhibition in test [1] (at 25.7 µM (top of the series)) was -2.05% (inactive); in test [1] (at 57.5 µM (top of the series)) it was 0.203% (inactive). Also, the max response is 0.27% and 20.9% in test [1] (setting [7]); -1.56% and 23.6% in test [1] (setting [8]).

On to `CN(C)CCCN1c2ccccc2Sc2ccc(Cl)cc21`, for which the compound was classed as inactive in test [4] and in test [5]. The figures for the activity change, negative = inhibition in test [1] (at 25.7 µM (top of the series)) and in test [1] (at 57.5 µM (top of the series)) were -3.35% (inactive) and 10.9% (inactive), respectively. Besides, the max response was -15.1% and 7.95% in test [1] (setting [7]); -17.6% and 24.6% in test [1] (setting [8]). In addition, the Potency entry in test [2] and in test [3] was “inactive” each time.

For the compound `Cc1cc2c(cc1S(N)(=O)=O)S(=O)(=O)CCC2`, the activity change, negative = inhibition in test [1] (at 25.7 µM (top of the series)) was -2.69% (inactive). Further, the max response amounted to 5.71% in test [1] (setting [7]) and 1.67% in test [1] (setting [8]).

On to `C[C@](N)(Cc1ccc(O)cc1)C(=O)O`, for which, in test [1] (at 57.5 µM (top of the series)), the activity change, negative = inhibition was 2.05% (inactive). Moreover, the results for the max response in test [1] (setting [7]) and in test [1] (setting [8]) were 7.9% and 13.3%, respectively. Besides, the Potency entry in test [2], in test [3] and in test [6] was “inactive” each time.

With `NS(=O)(=O)c1cc2c(cc1C(F)(F)F)NC(Cc1ccccc1)NS2(=O)=O` (stereo not drawn), the activity change, negative = inhibition in test [1] (at 57.5 µM (top of the series)) was 2.56% (inactive). The max response in test [1] (setting [7]) turned out to be 6.37%; in test [1] (setting [8]) it was 10.5%.

Take `CNCCCC1c2ccccc2C=Cc2ccccc21`: the outcome in test [4] and in test [5] was inactive. The activity change, negative = inhibition in test [1] (at 25.7 µM (top of the series)) was -5.19% (inactive); in test [1] (at 57.5 µM (top of the series)), 0.497% (inactive). Also, the max response in test [1] (setting [7]) was -11.5% and -13.6%; in test [1] (setting [8]), -15.9%. Besides, the Potency result in test [2] and in test [3] was “inactive” in each case.

For `CC(C)NC[C@H](O)c1ccc(O)c(O)c1`, the compound was called inactive in test [4] and in test [5]. The activity change, negative = inhibition was -3.67% (inactive) in test [1] (at 25.7 µM (top of the series)); 0.654% (inactive) and 2.27% (inactive) in test [1] (at 57.5 µM (top of the series)). Besides, the max response is -12.5% and 0.715% and 18.4% in test [1] (setting [7]); -17.7% and 2.86% and 19.2% in test [1] (setting [8]). In addition, the Potency entry in test [2], in test [3] and in test [6] was “inactive” each time.

As for `Cc1ccc(C(C)C)cc2c(C)ccc1-2`, the activity change, negative = inhibition in test [1] (at 57.5 µM (top of the series)) is 7.53% (inactive). In addition, the max response was determined as 18.3% in test [1] (setting [7]) and 26.1% in test [1] (setting [8]).

For the compound `CN(C)CC[C@@H](c1ccc(Cl)cc1)c1ccccn1`, in test [1] (at 57.5 µM (top of the series)), the activity change, negative = inhibition was -0.0513% (inactive). In addition, the max response was found to be 35.1% in test [1] (setting [7]) and 34.2% in test [1] (setting [8]). Also, the Potency result in test [2], in test [3] and in test [6] was “inactive” in each case.

Take `C[C@H]1O[C@@H](n2cc(F)c(=O)[nH]c2=O)[C@H](O)[C@@H]1O`: the activity change, negative = inhibition in test [1] (at 57.5 µM (top of the series)) is -0.32% (inactive). Also, the max response turned out to be 40.7% in test [1] (setting [7]) and 39.7% in test [1] (setting [8]). The Potency result in test [2], in test [3] and in test [6] was “inactive” throughout.

For the compound `c1ccc(CN(CC2=NCCN2)c2ccccc2)cc1`, the activity change, negative = inhibition in test [1] (at 25.7 µM (top of the series)) is -2.49% (inactive); in test [1] (at 57.5 µM (top of the series)) it was -1.31% (inactive). Further, the max response in test [1] (setting [7]) is 2.23% and 6.19%; in test [1] (setting [8]), -3.05% and 6.55%.

The record behind these values is PubChem BioAssay (NCATS).
